Test results taken from the supplement of paper PMC10849652.
The full data set covers some 7,900 targets. This sample favours those with a hit. About 0.6% of all pairs of compound and target were hits.

compound: CC[C@@H]1C(=O)N(C)c2cnc(Nc3ccc(C(=O)N[C@H]4CC[C@H](N5CCN(CC6CC6)CC5)CC4)cc3OC)nc2N1C(C)C [volasertib]; test: log2 fold change, soluble protein after heating vs DMSO (PISA); higher = thermal stabilisation; K562 cells, 10 uM, 30 min; active = over 0.2 and 3.5 SD of the protein, either way, in both replicates (recomputed)
Summary of the method: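 Values are thermal stability changes relative to control samples and are taken from duplicates. They are stated as log2 fold changes. Before quantification by TMTpro 16plex LC-MS/MS with equalised channel sums, K562 cells at 2×10^6 cells/mL were treated with 10 μM compound for 30 min, heated in aliquots for 3 min across 48°C-58°C, pooled, extracted in PBS with 0.5% NP-40 at 4°C, and centrifuged at 21,000xg for 90 min to give the soluble supernatant.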

Sequence of UniProt Q15005 (Q15005 whole entry, looked up): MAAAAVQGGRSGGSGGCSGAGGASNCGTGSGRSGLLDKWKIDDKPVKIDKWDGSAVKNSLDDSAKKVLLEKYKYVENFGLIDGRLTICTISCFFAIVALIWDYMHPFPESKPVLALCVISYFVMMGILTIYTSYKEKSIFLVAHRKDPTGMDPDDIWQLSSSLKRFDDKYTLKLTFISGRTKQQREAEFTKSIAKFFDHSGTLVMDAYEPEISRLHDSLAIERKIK
Sequence of UniProt Q9BZD2 (Q9BZD2 whole entry, looked up): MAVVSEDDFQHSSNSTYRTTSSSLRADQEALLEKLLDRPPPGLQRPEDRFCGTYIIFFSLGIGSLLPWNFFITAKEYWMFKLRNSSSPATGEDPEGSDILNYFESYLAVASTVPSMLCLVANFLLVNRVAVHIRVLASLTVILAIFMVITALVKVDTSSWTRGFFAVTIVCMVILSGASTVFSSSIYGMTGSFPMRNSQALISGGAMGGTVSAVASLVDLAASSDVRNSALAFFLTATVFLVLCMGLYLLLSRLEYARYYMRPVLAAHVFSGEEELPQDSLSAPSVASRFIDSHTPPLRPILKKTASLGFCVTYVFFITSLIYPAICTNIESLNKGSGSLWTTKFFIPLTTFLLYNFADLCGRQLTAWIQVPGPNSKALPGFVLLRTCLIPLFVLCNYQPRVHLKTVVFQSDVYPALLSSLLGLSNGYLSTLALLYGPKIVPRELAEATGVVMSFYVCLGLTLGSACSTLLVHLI
Sequence of UniProt Q9UHD2 (Q9UHD2 whole entry, looked up): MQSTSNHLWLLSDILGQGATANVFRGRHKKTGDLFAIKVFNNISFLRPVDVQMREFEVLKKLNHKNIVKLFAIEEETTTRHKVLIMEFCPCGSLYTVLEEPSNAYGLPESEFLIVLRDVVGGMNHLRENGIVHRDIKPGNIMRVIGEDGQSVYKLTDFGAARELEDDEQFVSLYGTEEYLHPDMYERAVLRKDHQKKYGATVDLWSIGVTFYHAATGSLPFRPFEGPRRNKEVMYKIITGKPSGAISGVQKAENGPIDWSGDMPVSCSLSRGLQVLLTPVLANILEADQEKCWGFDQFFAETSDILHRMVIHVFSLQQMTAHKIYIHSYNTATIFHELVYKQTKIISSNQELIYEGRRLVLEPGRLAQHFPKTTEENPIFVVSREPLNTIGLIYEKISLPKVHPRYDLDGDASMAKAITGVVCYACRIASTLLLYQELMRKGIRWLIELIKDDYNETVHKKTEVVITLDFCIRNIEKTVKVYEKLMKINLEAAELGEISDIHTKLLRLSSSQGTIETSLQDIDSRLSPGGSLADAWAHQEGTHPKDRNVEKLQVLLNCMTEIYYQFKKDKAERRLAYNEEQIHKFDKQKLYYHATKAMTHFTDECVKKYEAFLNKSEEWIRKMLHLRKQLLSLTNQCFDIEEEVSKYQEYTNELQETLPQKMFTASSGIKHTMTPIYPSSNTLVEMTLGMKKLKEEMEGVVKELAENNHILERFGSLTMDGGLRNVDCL
Sequence of UniProt O94901 (O94901 whole entry, looked up): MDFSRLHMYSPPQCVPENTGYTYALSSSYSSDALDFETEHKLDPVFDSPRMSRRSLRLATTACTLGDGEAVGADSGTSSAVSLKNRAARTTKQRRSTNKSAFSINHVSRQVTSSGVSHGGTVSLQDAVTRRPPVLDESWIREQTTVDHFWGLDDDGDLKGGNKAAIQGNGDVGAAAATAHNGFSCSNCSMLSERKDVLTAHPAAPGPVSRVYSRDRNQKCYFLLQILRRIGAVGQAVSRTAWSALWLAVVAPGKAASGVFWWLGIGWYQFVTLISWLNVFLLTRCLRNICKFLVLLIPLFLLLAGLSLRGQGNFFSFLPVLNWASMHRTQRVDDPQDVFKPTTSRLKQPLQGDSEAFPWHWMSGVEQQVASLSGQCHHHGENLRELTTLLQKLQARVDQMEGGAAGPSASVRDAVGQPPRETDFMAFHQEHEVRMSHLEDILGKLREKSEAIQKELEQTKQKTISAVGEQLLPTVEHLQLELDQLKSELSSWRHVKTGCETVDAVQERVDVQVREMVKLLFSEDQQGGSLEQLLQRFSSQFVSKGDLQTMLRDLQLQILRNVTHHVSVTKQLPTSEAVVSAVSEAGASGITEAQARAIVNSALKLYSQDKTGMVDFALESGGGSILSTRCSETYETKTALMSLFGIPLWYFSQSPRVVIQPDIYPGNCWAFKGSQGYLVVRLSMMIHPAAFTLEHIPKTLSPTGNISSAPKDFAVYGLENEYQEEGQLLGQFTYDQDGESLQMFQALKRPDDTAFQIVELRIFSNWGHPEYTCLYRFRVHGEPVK
Sequence of UniProt P55061 (P55061 whole entry, looked up): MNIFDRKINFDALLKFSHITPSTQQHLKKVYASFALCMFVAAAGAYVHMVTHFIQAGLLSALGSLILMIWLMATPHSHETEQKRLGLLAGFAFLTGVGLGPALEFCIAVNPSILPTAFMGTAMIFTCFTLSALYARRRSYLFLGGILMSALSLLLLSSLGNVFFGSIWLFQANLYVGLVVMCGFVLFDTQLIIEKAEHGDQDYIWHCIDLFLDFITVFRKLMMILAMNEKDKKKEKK
Sequence of UniProt Q9NS93 (Q9NS93 whole entry, looked up): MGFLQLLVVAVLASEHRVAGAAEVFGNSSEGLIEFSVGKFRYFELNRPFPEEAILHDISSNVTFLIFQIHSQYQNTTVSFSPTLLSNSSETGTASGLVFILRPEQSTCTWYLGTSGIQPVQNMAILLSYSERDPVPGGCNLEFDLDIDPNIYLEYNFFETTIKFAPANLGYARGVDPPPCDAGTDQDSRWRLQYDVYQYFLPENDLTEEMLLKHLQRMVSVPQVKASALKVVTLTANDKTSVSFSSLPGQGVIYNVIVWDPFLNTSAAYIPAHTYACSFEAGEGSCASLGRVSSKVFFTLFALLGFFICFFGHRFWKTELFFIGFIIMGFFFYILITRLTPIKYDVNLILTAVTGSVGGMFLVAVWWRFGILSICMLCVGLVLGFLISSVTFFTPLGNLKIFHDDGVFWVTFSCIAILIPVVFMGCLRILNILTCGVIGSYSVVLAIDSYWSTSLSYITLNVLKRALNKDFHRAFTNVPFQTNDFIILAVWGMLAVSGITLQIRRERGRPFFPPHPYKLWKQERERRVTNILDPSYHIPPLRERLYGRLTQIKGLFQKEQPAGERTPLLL
Sequence of UniProt P23497 (P23497 whole entry, looked up): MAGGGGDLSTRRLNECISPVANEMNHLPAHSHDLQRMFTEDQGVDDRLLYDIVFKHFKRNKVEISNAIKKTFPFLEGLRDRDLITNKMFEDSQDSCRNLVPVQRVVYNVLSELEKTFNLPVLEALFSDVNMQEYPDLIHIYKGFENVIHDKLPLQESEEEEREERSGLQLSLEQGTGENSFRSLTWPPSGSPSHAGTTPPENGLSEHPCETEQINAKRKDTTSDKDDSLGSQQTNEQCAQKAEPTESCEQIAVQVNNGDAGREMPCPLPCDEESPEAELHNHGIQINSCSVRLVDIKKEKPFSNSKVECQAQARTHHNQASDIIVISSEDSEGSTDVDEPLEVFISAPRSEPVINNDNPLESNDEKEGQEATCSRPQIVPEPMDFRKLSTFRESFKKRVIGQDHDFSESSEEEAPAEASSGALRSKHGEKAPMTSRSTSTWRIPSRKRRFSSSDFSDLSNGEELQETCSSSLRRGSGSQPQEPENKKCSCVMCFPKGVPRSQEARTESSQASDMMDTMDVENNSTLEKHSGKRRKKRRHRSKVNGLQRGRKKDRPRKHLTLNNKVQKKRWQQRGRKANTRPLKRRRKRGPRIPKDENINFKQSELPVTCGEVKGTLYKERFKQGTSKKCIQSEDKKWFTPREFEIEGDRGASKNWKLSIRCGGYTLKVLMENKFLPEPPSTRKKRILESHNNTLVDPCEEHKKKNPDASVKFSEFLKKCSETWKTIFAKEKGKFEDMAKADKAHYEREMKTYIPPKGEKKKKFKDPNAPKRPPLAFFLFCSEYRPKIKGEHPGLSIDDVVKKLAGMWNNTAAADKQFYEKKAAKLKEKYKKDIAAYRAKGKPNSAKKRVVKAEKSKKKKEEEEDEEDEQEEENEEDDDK
Sequence of UniProt Q9NRS6 (Q9NRS6 whole entry, looked up): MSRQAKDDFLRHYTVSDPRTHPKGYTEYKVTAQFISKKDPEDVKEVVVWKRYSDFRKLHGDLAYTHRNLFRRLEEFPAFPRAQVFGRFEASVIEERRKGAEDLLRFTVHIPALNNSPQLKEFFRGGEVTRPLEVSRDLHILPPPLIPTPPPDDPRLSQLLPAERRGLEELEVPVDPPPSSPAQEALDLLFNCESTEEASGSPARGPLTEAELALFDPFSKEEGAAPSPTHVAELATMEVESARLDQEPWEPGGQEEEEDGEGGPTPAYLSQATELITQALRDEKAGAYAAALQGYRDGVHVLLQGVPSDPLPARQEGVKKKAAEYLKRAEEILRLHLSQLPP
Sequence of UniProt Q9P289 (Q9P289 whole entry, looked up): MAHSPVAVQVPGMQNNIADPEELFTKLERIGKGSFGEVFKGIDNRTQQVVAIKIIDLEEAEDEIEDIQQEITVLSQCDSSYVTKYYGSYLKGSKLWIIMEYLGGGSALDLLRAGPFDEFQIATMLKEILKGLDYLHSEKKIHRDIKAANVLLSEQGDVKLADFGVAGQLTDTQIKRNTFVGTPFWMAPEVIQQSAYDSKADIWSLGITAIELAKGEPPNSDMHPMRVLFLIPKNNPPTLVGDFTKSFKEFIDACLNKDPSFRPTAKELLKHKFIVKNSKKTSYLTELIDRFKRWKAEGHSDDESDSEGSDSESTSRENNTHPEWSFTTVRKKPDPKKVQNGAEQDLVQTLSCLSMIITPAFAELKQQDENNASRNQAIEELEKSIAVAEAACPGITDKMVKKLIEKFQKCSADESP
Sequence of UniProt P20226 (P20226 whole entry, looked up): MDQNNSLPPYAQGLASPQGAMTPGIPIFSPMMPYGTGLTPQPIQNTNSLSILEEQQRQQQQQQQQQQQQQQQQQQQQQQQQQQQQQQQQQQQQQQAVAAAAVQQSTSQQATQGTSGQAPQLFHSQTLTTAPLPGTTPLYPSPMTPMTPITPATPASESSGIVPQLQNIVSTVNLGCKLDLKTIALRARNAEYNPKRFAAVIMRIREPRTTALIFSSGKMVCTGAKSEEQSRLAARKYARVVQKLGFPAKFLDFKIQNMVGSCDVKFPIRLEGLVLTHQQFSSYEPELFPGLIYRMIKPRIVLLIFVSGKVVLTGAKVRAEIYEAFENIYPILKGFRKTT

Target | log2 fold change
SYNE2 isoform 2 (UniProt Q8WXH0) | -0.025 (inactive)
TBK1 (UniProt Q9UHD2) | -0.232 (inactive)
TANGO6 (UniProt Q9C0B7) | -0.375 (active)
SLC38A7 (UniProt Q9NVC3) | -0.054 (inactive)
TENT5C (UniProt Q5VWP2) | -0.038 (inactive)
SRXN1 (UniProt Q9BYN0) | -0.083 (inactive)
SLC29A3 (UniProt Q9BZD2) | 0.007 (inactive)
SMARCE1 (UniProt Q969G3) | -0.125 (inactive)
SRC isoform 2 (UniProt P12931) | -0.03 (inactive)
SRFBP1 (UniProt Q8NEF9) | 0.157 (inactive)
SLC39A11 (UniProt Q8N1S5) | 0.071 (inactive)
TBC1D15 isoform 3 (UniProt Q8TC07) | -0.485 (active)
TM7SF3 (UniProt Q9NS93) | -0.178 (inactive)
SNX15 (UniProt Q9NRS6) | -0.223 (inactive)
SPPL2B (UniProt Q8TCT7) | 0 (inactive)
SMIM20 isoform 2 (UniProt Q8N5G0) | 0.048 (inactive)
SRSF9 (UniProt Q13242) | 0.414 (inactive)
SLC35F6 (UniProt Q8N357) | -0.053 (inactive)
TBC1D20 isoform 3 (UniProt Q96BZ9) | -0.153 (inactive)

Target | log2 fold change
TEX264 (UniProt Q9Y6I9) | 0.356 (inactive)
SPCS2 (UniProt Q15005) | -0.006 (inactive)
TJP1 (UniProt Q07157) | -0.166 (inactive)
TACC2 (UniProt O95359) | -0.048 (inactive)
SSBP4 (UniProt Q9BWG4) | -0.056 (inactive)
SNRPB2 (UniProt P08579) | 0.174 (inactive)
STK26 (UniProt Q9P289) | -0.062 (inactive)
SP100 isoform 4 (UniProt P23497) | -0.065 (inactive)
STARD3NL (UniProt O95772) | -0.022 (inactive)
SNX5 (UniProt Q9Y5X3) | -0.129 (inactive)
TMBIM6 isoform 2 (UniProt P55061) | -0.061 (inactive)
TARS2 (UniProt Q9BW92) | -0.128 (inactive)
SPTBN1 (UniProt Q01082) | -0.163 (inactive)
SLC35A1 (UniProt P78382) | 0.118 (inactive)
SLC38A2 (UniProt Q96QD8) | 0.004 (inactive)
TAOK2 (UniProt Q9UL54) | -0.061 (inactive)
SUN1 isoform 9 (UniProt O94901) | 0.018 (inactive)
SRCAP (UniProt Q6ZRS2) | -0.207 (inactive)
TBP (UniProt P20226) | 0.073 (inactive)
